Experiments:
Assay in all cases: protein-binding microarray (PBM); PBM: ~300 nM protein, 6 mM HEPES pH 7.8, 80 mM KCl, 0.5 mM EDTA, 0.5 mM EGTA, 6% glycerol, 35 ng/ul poly-dIdC, 1% milk, 1 h, room temperature; Ap Aiptasia and Nv Nematostella (sea anemones) / Co Capsaspora / Aq Amphimedon (sponge) / Dm Drosophila / Hu human; RHD is the Rel homology domain; high values mean tight binding
Details in all cases: dsDNA, one strand shown
GST-Ap-NF-kB RHD = target: T1, GST-Ap-NF-kB RHD (Exaiptasia pallida (Aiptasia), UniProt A0A913YAJ5 2-422)
T1 sequence: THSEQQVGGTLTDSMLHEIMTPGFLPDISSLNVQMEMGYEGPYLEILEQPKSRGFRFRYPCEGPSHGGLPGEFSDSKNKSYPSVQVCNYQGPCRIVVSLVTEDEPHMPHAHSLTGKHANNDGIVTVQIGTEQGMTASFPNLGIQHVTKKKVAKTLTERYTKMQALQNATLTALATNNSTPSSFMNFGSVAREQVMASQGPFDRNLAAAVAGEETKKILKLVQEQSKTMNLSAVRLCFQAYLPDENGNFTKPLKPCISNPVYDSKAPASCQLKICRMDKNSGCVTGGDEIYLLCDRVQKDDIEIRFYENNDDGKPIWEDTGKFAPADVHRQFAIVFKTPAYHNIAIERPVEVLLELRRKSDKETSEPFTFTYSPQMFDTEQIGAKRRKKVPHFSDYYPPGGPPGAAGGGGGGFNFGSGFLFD

[1] = target: T2, GST-Nv-NF-kB (Cys allele) (Nematostella vectensis, UniProt E5G601 2-411)
T2 sequence: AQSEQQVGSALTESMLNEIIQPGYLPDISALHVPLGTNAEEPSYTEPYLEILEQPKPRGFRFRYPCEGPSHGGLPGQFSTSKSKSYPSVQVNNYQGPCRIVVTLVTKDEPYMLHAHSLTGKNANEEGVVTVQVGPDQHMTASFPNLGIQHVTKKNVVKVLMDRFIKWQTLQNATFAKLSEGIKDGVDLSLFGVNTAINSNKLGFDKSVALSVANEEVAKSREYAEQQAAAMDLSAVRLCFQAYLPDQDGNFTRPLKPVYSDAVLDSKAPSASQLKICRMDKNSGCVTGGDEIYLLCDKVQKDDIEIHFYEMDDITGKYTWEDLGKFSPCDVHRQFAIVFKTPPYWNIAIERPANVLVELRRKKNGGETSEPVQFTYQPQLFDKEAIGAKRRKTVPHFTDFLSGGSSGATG

GST-Co-NF-kB = target: T3, GST-Co-NF-kB (Capsaspora owczarzaki, UniProt F1ARL5 200-546)
T3 sequence: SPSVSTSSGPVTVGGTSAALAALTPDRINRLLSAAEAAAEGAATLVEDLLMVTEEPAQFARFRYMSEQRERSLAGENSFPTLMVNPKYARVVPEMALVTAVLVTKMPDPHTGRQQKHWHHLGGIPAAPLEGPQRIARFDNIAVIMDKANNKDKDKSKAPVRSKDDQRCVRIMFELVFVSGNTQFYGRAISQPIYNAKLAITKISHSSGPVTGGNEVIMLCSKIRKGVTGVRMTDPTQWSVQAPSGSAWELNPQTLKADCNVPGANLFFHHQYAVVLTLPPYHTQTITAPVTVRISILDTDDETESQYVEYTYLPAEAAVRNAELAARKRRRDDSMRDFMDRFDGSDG

GST-Dm-Relish = target: T4, GST-Dm-Relish (Drosophila melanogaster, UniProt Q94527 99-473)
T4 sequence: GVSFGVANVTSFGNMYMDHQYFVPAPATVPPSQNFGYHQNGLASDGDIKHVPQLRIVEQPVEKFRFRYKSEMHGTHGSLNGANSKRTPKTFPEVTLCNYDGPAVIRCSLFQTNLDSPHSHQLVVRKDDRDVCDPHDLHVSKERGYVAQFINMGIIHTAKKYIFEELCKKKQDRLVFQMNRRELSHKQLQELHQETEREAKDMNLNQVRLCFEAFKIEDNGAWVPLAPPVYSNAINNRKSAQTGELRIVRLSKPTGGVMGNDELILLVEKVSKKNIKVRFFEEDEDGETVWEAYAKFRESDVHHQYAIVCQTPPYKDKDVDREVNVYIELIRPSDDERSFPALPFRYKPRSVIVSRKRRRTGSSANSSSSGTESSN

GST-Aq-NF-kB = target: T5, GST-Aq-NF-kB (Amphimedon queenslandica, UniProt A9Y5G7 2-389)
T5 sequence: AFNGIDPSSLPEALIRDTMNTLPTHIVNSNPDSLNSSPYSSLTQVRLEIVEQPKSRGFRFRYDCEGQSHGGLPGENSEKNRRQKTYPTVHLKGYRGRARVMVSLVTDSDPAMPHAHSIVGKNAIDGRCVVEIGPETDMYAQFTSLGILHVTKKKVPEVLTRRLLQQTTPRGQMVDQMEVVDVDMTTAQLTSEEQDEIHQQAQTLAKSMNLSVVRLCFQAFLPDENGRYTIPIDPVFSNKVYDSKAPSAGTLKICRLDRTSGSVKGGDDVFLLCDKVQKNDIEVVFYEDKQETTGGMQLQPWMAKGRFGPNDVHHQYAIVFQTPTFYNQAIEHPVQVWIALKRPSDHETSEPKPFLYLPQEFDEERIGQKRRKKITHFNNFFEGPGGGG

Sequence	binding signal (GST-Ap-NF-kB RHD)	binding signal [1]	binding signal (GST-Co-NF-kB)	binding signal (GST-Dm-Relish)	binding signal (GST-Aq-NF-kB)
CCGATTAACATCAGGGGGGGTGATGATGTTAATCGGGTCTTGATTCGCTTGACGCTGCTG	3.51 z-score	4.08 z-score	4.48 z-score	4.26 z-score	4.36 z-score
CCGATTAACATCAAAGTGTCCCCTGATGTTAATCGGGTCTTGATTCGCTTGACGCTGCTG	5.38 z-score	4.57 z-score	5.15 z-score	1.98 z-score	4.15 z-score
CCGATTAACATCAGGCCATCCCCTGATGTTAATCGGGTCTTGATTCGCTTGACGCTGCTG	3.87 z-score	4.02 z-score	1.22 z-score	7.89 z-score	5.6 z-score
CCGATTAACATCAGGGGGTGTACTGATGTTAATCGGGTCTTGATTCGCTTGACGCTGCTG	3.65 z-score	3.29 z-score	2.61 z-score	8.3 z-score	4.78 z-score
CCGATTAACATCAAAATAATCCCTGATGTTAATCGGGTCTTGATTCGCTTGACGCTGCTG	6.46 z-score	4.62 z-score	2.45 z-score	4.15 z-score	5.15 z-score
CCGATTAACATCAAGTACCCCCCTGATGTTAATCGGGTCTTGATTCGCTTGACGCTGCTG	5.57 z-score	3.68 z-score	4.81 z-score	4.13 z-score	3.99 z-score
CCGATTAACATCACGGGAACCCCTGATGTTAATCGGGTCTTGATTCGCTTGACGCTGCTG	5.04 z-score	2.85 z-score	1.9 z-score	9.89 z-score	5.86 z-score
CCGATTAACATCAGGGAACTACCTGATGTTAATCGGGTCTTGATTCGCTTGACGCTGCTG	4.91 z-score	4.67 z-score	1.23 z-score	8.33 z-score	6.44 z-score
CCGATTAACATCAGCGAATTCCCTGATGTTAATCGGGTCTTGATTCGCTTGACGCTGCTG	3.47 z-score	4.45 z-score	2.15 z-score	2.72 z-score	3.61 z-score
CCGATTAACATCAATATAGTCCCTGATGTTAATCGGGTCTTGATTCGCTTGACGCTGCTG	5.51 z-score	4.77 z-score	1.15 z-score	1.16 z-score	3.69 z-score
CCGATTAACATCAGGGGGTAGGATGATGTTAATCGGGTCTTGATTCGCTTGACGCTGCTG	4.15 z-score	2.75 z-score	3.64 z-score	1.35 z-score	2.89 z-score
CCGATTAACATCAGGGAAAACGATGATGTTAATCGGGTCTTGATTCGCTTGACGCTGCTG	2.75 z-score	3.95 z-score	3.39 z-score	1.18 z-score	2.74 z-score
CCGATTAACATCAGGGGAGAAAATGATGTTAATCGGGTCTTGATTCGCTTGACGCTGCTG	4.25 z-score	5.5 z-score	8.56 z-score	2.26 z-score	3.89 z-score
CCGATTAACATCAAAAAACACCCTGATGTTAATCGGGTCTTGATTCGCTTGACGCTGCTG	4.07 z-score	4.18 z-score	2.93 z-score	6.06 z-score	5.32 z-score
CCGATTAACATCAAAGGAATCCCTGATGTTAATCGGGTCTTGATTCGCTTGACGCTGCTG	3.02 z-score	2.14 z-score	1.06 z-score	7.59 z-score	2.92 z-score
CCGATTAACATCAGAATAACCCCTGATGTTAATCGGGTCTTGATTCGCTTGACGCTGCTG	5.37 z-score	3.87 z-score	1.66 z-score	3.29 z-score	4.42 z-score
CCGATTAACATCAAGGTAATCCCTGATGTTAATCGGGTCTTGATTCGCTTGACGCTGCTG	4.1 z-score	2.08 z-score	1.06 z-score	5.22 z-score	3.95 z-score
CCGATTAACATCAGGGAACAACCTGATGTTAATCGGGTCTTGATTCGCTTGACGCTGCTG	2.52 z-score	2.46 z-score	1.05 z-score	4.7 z-score	4.61 z-score
CCGATTAACATCAGGGAAAACCATGATGTTAATCGGGTCTTGATTCGCTTGACGCTGCTG	3.89 z-score	5.15 z-score	4.31 z-score	5.57 z-score	5.29 z-score
CCGATTAACATCACGGGATTTACTGATGTTAATCGGGTCTTGATTCGCTTGACGCTGCTG	2.52 z-score	2.6 z-score	1.01 z-score	7.12 z-score	3.52 z-score
CCGATTAACATCACAAATTCCCATGATGTTAATCGGGTCTTGATTCGCTTGACGCTGCTG	2.52 z-score	4.43 z-score	2.69 z-score	4.72 z-score	3.15 z-score
CCGATTAACATCAGGGGACGCACTGATGTTAATCGGGTCTTGATTCGCTTGACGCTGCTG	4.45 z-score	4.2 z-score	2.19 z-score	5.79 z-score	4.68 z-score
CCGATTAACATCAAATCATCCCCTGATGTTAATCGGGTCTTGATTCGCTTGACGCTGCTG	4.78 z-score	5.38 z-score	5.87 z-score	4.06 z-score	5.27 z-score
CCGATTAACATCAGGGAATCTCATGATGTTAATCGGGTCTTGATTCGCTTGACGCTGCTG	2.33 z-score	3.41 z-score	1.96 z-score	1.4 z-score	3.46 z-score
CCGATTAACATCAGGGGTTTACCTGATGTTAATCGGGTCTTGATTCGCTTGACGCTGCTG	5.65 z-score	5.44 z-score	1.56 z-score	9.7 z-score	6.9 z-score
CCGATTAACATCACCCCTCCCCCTGATGTTAATCGGGTCTTGATTCGCTTGACGCTGCTG	4.84 z-score	3.91 z-score	4.73 z-score	3.78 z-score	4.12 z-score
CCGATTAACATCAGGGGAGAATATGATGTTAATCGGGTCTTGATTCGCTTGACGCTGCTG	4.99 z-score	5.42 z-score	7.41 z-score	1.73 z-score	3.83 z-score
CCGATTAACATCAAAAAAACCCATGATGTTAATCGGGTCTTGATTCGCTTGACGCTGCTG	3.72 z-score	4.44 z-score	1.87 z-score	6.31 z-score	5.47 z-score

Source: publication PMC5700166
